Experimental data taken from PubChem BioAssay AID1159580 (chemical genetic matrix, 2015).
About 2,000 (36%) of roughly 5,500 compounds were called active. Not shown: some 18% with an inconclusive outcome. Cut-off read from the data, not from the text of the source: active = normalized growth mostly below about 0.91 (no sharp cut-off); inconclusive = no clear call, values can overlap the other calls; inactive = mostly above about 0.92. The list shows a part of the results.

Assay: chemical genetic growth profiling, strain panel (AID 1159580);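 note: tested at 20 µM; growth read once vehicle control cultures reached saturation at 30 °C; 1 = growth at the plate median or of vehicle wells; lower values mean less growth of the strain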
Conditions: growth OD

Measured: normalized growth

Cc1occc(=O)c1O
inactive: S. cerevisiae deletion strains, locus YKL009W, strain mrt4, stronger effect = lower value 1.01 | S. cerevisiae deletion strains, locus YKL068W, stronger effect = lower value 1 | S. cerevisiae deletion strains, locus YKL085W, strain MDH1 (second series), stronger effect = lower value 1 | S. cerevisiae deletion strains, locus YKL085W, strain MDH1, stronger effect = lower value 1 | S. cerevisiae deletion strains, locus YKL160W, strain elf1, stronger effect = lower value 0.962 | S. cerevisiae deletion strains, locus YKR001C, strain vps1, stronger effect = lower value 1.03 | S. cerevisiae deletion strains, locus YKR026C, strain gcn3, stronger effect = lower value 0.97 | S. cerevisiae deletion strains, locus YKR091W, strain srl3, stronger effect = lower value 0.962 | S. cerevisiae deletion strains, locus YLL001W, strain dnm1, stronger effect = lower value 0.96 | S. cerevisiae deletion strains, locus YLL026W, stronger effect = lower value 0.961 | S. cerevisiae deletion strains, locus YLL041C, strain sdh2, stronger effect = lower value 0.977 | S. cerevisiae deletion strains, locus YLR027C, strain aat2, stronger effect = lower value 0.97 | S. cerevisiae deletion strains, locus YLR039C, strain RIC1, stronger effect = lower value 1.01 | S. cerevisiae deletion strains, locus YLR058C, strain SHM2, stronger effect = lower value 1.01 | S. cerevisiae deletion strains, locus YLR102C, strain apc9, stronger effect = lower value 1.01 | S. cerevisiae deletion strains, locus YLR113W, strain HOG1, stronger effect = lower value 1.03 | S. cerevisiae deletion strains, locus YLR221C, strain rsa3, stronger effect = lower value 0.96 | S. cerevisiae deletion strains, locus YLR258W, strain gsy2, stronger effect = lower value 0.973 | S. cerevisiae deletion strains, locus YLR262C, strain YPT6 (second series), stronger effect = lower value 0.964 | S. cerevisiae deletion strains, locus YLR262C, strain YPT6, stronger effect = lower value 1.01 | S. cerevisiae deletion strains, locus YLR268W, strain sec22, stronger effect = lower value 1.01 | S. cerevisiae deletion strains, locus YLR320W, strain mms22, stronger effect = lower value 0.95 | S. cerevisiae deletion strains, locus YLR330W, strain CHS5, stronger effect = lower value 0.999 | S. cerevisiae deletion strains, locus YLR342W, strain FKS1 (second series), stronger effect = lower value 1 | S. cerevisiae deletion strains, locus YLR342W, strain FKS1, stronger effect = lower value 0.974 | S. cerevisiae deletion strains, locus YLR357W, strain rsc2, stronger effect = lower value 0.941 | S. cerevisiae deletion strains, locus YLR370C, strain arc18, stronger effect = lower value 0.98 | S. cerevisiae deletion strains, locus YLR371W, strain rom2, stronger effect = lower value 1.02 | S. cerevisiae deletion strains, locus YLR384C, strain iki3, stronger effect = lower value 0.969 | S. cerevisiae deletion strains, locus YLR418C, strain cdc73, stronger effect = lower value 1.03 | S. cerevisiae deletion strains, locus YML016C, strain PPZ1, stronger effect = lower value 1 | S. cerevisiae deletion strains, locus YML032C, strain rad52, stronger effect = lower value 1.01 | S. cerevisiae deletion strains, locus YML120C, strain ndi1, stronger effect = lower value 0.95 | S. cerevisiae deletion strains, locus YML124C, strain tub3, stronger effect = lower value 1.01 | S. cerevisiae deletion strains, locus YMR058W, strain fet3, stronger effect = lower value 0.971 | S. cerevisiae deletion strains, locus YMR078C, strain ctf18, stronger effect = lower value 1.01 | S. cerevisiae deletion strains, locus YMR125W, strain sto1, stronger effect = lower value 0.935 | S. cerevisiae deletion strains, locus YMR129W, stronger effect = lower value 0.972 | S. cerevisiae deletion strains, locus YMR205C, strain PFK2, stronger effect = lower value 0.948 | S. cerevisiae deletion strains, locus YMR223W, strain ubp8, stronger effect = lower value 0.998 | S. cerevisiae deletion strains, locus YMR231W, strain pep5, stronger effect = lower value 0.976 | S. cerevisiae deletion strains, locus YMR307W, strain GAS1, stronger effect = lower value 0.968 | S. cerevisiae deletion strains, locus YNL067W, strain RPL9B, stronger effect = lower value 1 | S. cerevisiae deletion strains, locus YNL071W, strain lat1, stronger effect = lower value 0.979 | S. cerevisiae deletion strains, locus YNL128W, strain TEP1, stronger effect = lower value 1.03 | S. cerevisiae deletion strains, locus YNL183C, strain NPR1, stronger effect = lower value 0.97 | S. cerevisiae deletion strains, locus YNL209W, strain ssb2, stronger effect = lower value 0.971 | S. cerevisiae deletion strains, locus YNL233W, strain BNI4, stronger effect = lower value 1.01 | S. cerevisiae deletion strains, locus YNL248C, strain rpa49, stronger effect = lower value 0.975 | S. cerevisiae deletion strains, locus YNL250W, strain rad50, stronger effect = lower value 1 | S. cerevisiae deletion strains, locus YNL271C, strain bni1, stronger effect = lower value 1.02 | S. cerevisiae deletion strains, locus YNL298W, strain CLA4, stronger effect = lower value 1.05 | S. cerevisiae deletion strains, locus YNL307C, strain MCK1, stronger effect = lower value 1.02 | S. cerevisiae deletion strains, locus YNL322C, strain KRE1 (second series), stronger effect = lower value 0.943 | S. cerevisiae deletion strains, locus YNL322C, strain KRE1, stronger effect = lower value 1 | S. cerevisiae deletion strains, locus YNR049C, strain mso1, stronger effect = lower value 0.958 | S. cerevisiae deletion strains, locus YNR052C, strain pop2, stronger effect = lower value 1.01 | S. cerevisiae deletion strains, locus YOL012C, strain htz1 1.37 | S. cerevisiae deletion strains, locus YOL147C, strain pex11, stronger effect = lower value 1.01 | S. cerevisiae deletion strains, locus YOR001W, strain rrp6, stronger effect = lower value 0.983 | S. cerevisiae deletion strains, locus YOR061W, strain CKA2, stronger effect = lower value 1.01 | S. cerevisiae deletion strains, locus YOR069W, strain VPS5, stronger effect = lower value 1.01 | S. cerevisiae deletion strains, locus YOR070C, strain gyp1, stronger effect = lower value 0.969 | S. cerevisiae deletion strains, locus YOR080W, strain dia2, stronger effect = lower value 0.961 | S. cerevisiae deletion strains, locus YOR083W, strain WHI5, stronger effect = lower value 0.952 | S. cerevisiae deletion strains, locus YOR106W, strain vam3, stronger effect = lower value 0.942 | S. cerevisiae deletion strains, locus YOR136W, strain idh2, stronger effect = lower value 1.02 | S. cerevisiae deletion strains, locus YOR144C, strain elg1, stronger effect = lower value 1.01 | S. cerevisiae deletion strains, locus YOR184W, strain ser1, stronger effect = lower value 1.03 | S. cerevisiae deletion strains, locus YOR231W, strain MKK1, stronger effect = lower value 1.02 | S. cerevisiae deletion strains, locus YOR265W, strain rbl2, stronger effect = lower value 0.971 | S. cerevisiae deletion strains, locus YOR270C, strain vph1, stronger effect = lower value 0.931 | S. cerevisiae deletion strains, locus YOR290C, strain snf2, stronger effect = lower value 0.916 | S. cerevisiae deletion strains, locus YOR316C, strain cot1, stronger effect = lower value 1.01 | S. cerevisiae deletion strains, locus YPL051W, strain arl3, stronger effect = lower value 0.973 | S. cerevisiae deletion strains, locus YPL055C, strain LGE1, stronger effect = lower value 1.01 | S. cerevisiae deletion strains, locus YPL078C, strain atp4, stronger effect = lower value 0.968 | S. cerevisiae deletion strains, locus YPL106C, strain sse1, stronger effect = lower value 0.924 | S. cerevisiae deletion strains, locus YPL240C, strain hsp82, stronger effect = lower value 0.983 | S. cerevisiae deletion strains, locus YPL241C, strain CIN2, stronger effect = lower value 1 | S. cerevisiae deletion strains, locus YPL256C, strain CLN2, stronger effect = lower value 1.01 | S. cerevisiae deletion strains, locus YPR119W, strain clb2, stronger effect = lower value 1 | S. cerevisiae deletion strains, locus YPR141C, strain kar3, stronger effect = lower value 1 | S. cerevisiae deletion strains, locus YPR163C, strain tif3, stronger effect = lower value 1 | S. cerevisiae deletion strains, locus YPR167C, strain met16, stronger effect = lower value 1.01 | S. cerevisiae deletion strains, strain wtn01, stronger effect = lower value 0.993 | S. cerevisiae strains, strain wild type, stronger effect = lower value 1
